Inconclusive results are not listed. Active and inactive are the calls of the source. Unless noted, the call rests on the fitted dose curve; in most records, active means well fitted curve in the direction sought with a large enough effect; inconclusive means small, poorly fitted or top-dose-only effect, or another doubt; inactive means no such curve, though single readings can be large; an effect the other way counts as inactive or inconclusive.
Key:
[1] = target: DNA repair nuclease/redox regulator APEX1 (Homo sapiens) (UniProt P27695); assay: qHTS Validation Assay for Inhibitors of the Human Apurinic/apyrimidinic Endonuclease 1 (APE1) (AID 1705;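 further: TAMRA fluorescence gain over two minutes as APE1 cuts a quenched THF abasic duplex; on the % scale 0 is the no-effect control and ±100 the full control effect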)
Sequence of DNA repair nuclease/redox regulator APEX1 (Homo sapiens) (P27695 whole entry, looked up): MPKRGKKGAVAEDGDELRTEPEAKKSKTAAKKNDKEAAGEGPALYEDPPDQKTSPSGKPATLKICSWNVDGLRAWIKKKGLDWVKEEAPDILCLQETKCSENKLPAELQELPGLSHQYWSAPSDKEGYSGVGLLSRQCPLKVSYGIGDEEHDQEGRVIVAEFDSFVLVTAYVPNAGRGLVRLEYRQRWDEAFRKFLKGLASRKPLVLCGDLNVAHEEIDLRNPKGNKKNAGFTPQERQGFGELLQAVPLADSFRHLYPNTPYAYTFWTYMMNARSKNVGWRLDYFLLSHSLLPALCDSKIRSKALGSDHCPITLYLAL
Outline: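 Endonuclease activity of human APE1 is followed as dequenching when the enzyme incises a tetrahydrofuran abasic site in a short duplex labelled 5'-TAMRA/3'-BHQ-2 (50 nM final), after 15 min enzyme–compound preincubation at room temperature.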

[2] = qHTS for differential inhibitors of proliferation of Plasmodium falciparum line GB4 (AID 1816); conditions: Potency: Plasmodium falciparum GB4 proliferation inhibition;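 further: parasite growth measured after 72 h incubation; 0% = vehicle DMSO and -100% = reference inhibitor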
[3] = qHTS for differential inhibitors of proliferation of Plasmodium falciparum line 3D7 (AID 1876);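 further: parasite growth measured after three days of culture; 0% = vehicle wells and -100% = reference inhibitor wells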
[4] = qHTS for differential inhibitors of proliferation of Plasmodium falciparum line HB3 (AID 1886); conditions: Potency: Plasmodium falciparum HB3 proliferation inhibition;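 further: parasites grown with compound for 72 h before SYBR Green readout; plate controls were vehicle for no effect and reference inhibitor for full effect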
[5] = target: ATP-dependent DNA helicase Q1 (Homo sapiens) (UniProt P46063); assay: qHTS Validation Assay for Inhibitors of RecQ-Like Dna Helicase 1 (RECQ1) (AID 2353);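 further: plate controls were DMSO vehicle for no effect and enzyme-free control for full effect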
Sequence of ATP-dependent DNA helicase Q1 (Homo sapiens) (P46063 whole entry, looked up): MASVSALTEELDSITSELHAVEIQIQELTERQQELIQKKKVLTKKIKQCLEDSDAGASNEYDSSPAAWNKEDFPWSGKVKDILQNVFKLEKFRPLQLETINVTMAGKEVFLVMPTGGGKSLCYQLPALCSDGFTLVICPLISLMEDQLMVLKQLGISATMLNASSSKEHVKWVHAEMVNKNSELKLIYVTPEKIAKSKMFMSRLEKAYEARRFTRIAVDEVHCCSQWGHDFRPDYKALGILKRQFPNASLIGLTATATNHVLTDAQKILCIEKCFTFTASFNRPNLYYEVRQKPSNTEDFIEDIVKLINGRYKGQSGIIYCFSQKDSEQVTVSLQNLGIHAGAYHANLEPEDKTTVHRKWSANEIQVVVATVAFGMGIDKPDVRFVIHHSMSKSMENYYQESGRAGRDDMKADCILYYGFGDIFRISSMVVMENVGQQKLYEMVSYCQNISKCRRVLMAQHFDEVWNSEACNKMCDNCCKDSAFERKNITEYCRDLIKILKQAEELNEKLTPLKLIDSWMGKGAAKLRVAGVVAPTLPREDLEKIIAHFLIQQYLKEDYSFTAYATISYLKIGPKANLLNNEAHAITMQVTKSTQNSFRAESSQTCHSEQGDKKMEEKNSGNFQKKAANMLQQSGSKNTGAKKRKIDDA
Outline: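 50 nM RECQ1T1 preincubated 15 min with compound in Tris pH 8.0 buffer with MgCl2, DTT, Tween-20 and 2.5 ug/ml poly(dI-dC); started with 200 nM TAMRA/BHQ-2 forked duplex and 2 mM ATP. Unwinding read as fluorescence (525/598 nm), two reads 2 h apart.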

[6] = Quantitative high throughput screen for delayed death inhibitors of the malarial parasite plastid, 96 hour incubation (AID 488745); further: on the % scale 0 is the no-effect control and ±100 the full control effect; nearly all actives have a fitted effect of over 70% in size
Outline: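 P. falciparum carrying an integrated firefly luciferase reporter, grown in erythrocytes (2% hematocrit, 0.1% parasitemia final) in RPMI 1640/0.5% Albumax, was exposed to compound for 96 h (two generations) at 37 C, 5% CO2. Luminescence decrease indicated growth inhibition.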

[7] = Quantitative high throughput screen for delayed death inhibitors of the malarial parasite plastid, 48 hour incubation (AID 488752); further: on the % scale 0 is the no-effect control and ±100 the full control effect; nearly all actives have a fitted effect of over 65% in size
Outline: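 Erythrocytes infected with P. falciparum carrying an integrated firefly luciferase reporter (2% hematocrit, 0.1% parasitemia final) were exposed to compounds in RPMI 1640/0.5% Albumax for 48 h at 37 C, 5% CO2. Growth inhibition was scored as reduced luminescence.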

[8] = target: M-phase phosphoprotein 8 (Homo sapiens) (UniProt Q99549); assay: qHTS Validation Assay for Inhibitors for MPP8 Chromodomain Interactions with Methylated Histone Tails (AID 488949);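 further: AlphaScreen signal from MPP8 chromodomain bound to biotinylated H3K9me3 peptide; top concentration of the series differs between compounds; on the % scale 0 is the no-effect control and ±100 the full control effect; nearly all actives have a fitted effect of over 55% in size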
Sequence of M-phase phosphoprotein 8 (Homo sapiens) (Q99549 whole entry, looked up): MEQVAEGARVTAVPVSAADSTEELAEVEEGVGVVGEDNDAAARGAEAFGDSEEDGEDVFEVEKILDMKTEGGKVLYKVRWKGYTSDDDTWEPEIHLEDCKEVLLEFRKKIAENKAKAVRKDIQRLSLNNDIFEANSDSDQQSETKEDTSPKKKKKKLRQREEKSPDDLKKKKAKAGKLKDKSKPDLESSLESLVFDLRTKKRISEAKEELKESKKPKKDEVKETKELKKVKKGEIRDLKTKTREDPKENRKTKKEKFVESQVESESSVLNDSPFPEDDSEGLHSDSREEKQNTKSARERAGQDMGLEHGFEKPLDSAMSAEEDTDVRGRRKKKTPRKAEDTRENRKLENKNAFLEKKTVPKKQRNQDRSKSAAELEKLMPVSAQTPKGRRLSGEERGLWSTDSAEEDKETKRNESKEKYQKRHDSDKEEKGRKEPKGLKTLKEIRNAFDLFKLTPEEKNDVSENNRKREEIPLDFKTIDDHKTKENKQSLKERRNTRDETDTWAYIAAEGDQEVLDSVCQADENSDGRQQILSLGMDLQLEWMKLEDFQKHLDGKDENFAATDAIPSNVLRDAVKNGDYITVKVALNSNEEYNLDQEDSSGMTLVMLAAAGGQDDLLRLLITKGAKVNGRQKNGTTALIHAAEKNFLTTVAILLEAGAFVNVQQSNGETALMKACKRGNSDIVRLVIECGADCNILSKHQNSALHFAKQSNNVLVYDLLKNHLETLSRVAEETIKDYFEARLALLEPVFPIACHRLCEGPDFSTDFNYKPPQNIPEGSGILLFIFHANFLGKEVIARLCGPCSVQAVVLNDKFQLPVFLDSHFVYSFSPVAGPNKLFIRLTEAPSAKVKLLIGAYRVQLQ
Outline: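 Disruption of the preformed MPP8–trimethyl-H3K9 peptide complex (both 50 nM, 30 min, RT) is measured after 30 min compound exposure, using AlphaScreen proximity beads; aurintricarboxylic acid titration serves as plate control.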

[9] = target: Transient receptor potential cation channel subfamily V member 1 (Homo sapiens) (UniProt Q8NER1); assay: HTS Assay for Compounds that Act as Enhancers of the Vanilloid Receptor 1 (AID 488979); further: 0% is about no effect
Sequence of Transient receptor potential cation channel subfamily V member 1 (Homo sapiens) (Q8NER1 whole entry, looked up): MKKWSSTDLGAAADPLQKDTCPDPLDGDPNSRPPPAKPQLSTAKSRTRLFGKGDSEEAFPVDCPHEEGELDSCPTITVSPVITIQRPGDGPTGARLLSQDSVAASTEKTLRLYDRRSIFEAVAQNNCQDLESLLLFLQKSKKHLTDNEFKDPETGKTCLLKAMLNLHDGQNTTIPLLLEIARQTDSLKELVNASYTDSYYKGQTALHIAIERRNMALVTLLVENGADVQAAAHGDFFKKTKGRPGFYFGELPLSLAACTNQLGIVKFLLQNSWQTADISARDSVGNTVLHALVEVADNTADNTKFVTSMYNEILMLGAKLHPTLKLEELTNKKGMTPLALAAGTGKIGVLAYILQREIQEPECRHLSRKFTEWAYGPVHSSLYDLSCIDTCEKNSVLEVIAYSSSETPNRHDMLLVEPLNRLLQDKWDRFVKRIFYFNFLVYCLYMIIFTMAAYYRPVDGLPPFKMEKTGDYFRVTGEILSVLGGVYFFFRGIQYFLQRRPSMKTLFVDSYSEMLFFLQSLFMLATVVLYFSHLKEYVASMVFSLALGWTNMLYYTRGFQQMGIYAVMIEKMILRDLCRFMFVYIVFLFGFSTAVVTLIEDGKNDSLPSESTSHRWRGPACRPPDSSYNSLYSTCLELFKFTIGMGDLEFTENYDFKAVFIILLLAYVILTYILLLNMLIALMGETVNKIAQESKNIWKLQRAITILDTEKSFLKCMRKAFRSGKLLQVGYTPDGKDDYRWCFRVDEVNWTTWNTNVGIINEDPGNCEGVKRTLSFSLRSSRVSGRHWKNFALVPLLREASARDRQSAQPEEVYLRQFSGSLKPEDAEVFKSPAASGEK
Outline: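 TRPV1 cells loaded with Fluo-8 calcium dye; compound added and Ca2+ signal (ex 480/em 520 nm) followed 3 min, then capsaicin at EC20 added and read 2 more min to detect enhancement.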

[10] = target: Thyrotropin receptor (Homo sapiens) (UniProt P16473); assay: qHTS Assay for Antagonists of the Thyroid Stimulating Hormone Receptor (AID 488980); further: 0% is about no effect
Sequence of Thyrotropin receptor (Homo sapiens) (P16473 whole entry, looked up): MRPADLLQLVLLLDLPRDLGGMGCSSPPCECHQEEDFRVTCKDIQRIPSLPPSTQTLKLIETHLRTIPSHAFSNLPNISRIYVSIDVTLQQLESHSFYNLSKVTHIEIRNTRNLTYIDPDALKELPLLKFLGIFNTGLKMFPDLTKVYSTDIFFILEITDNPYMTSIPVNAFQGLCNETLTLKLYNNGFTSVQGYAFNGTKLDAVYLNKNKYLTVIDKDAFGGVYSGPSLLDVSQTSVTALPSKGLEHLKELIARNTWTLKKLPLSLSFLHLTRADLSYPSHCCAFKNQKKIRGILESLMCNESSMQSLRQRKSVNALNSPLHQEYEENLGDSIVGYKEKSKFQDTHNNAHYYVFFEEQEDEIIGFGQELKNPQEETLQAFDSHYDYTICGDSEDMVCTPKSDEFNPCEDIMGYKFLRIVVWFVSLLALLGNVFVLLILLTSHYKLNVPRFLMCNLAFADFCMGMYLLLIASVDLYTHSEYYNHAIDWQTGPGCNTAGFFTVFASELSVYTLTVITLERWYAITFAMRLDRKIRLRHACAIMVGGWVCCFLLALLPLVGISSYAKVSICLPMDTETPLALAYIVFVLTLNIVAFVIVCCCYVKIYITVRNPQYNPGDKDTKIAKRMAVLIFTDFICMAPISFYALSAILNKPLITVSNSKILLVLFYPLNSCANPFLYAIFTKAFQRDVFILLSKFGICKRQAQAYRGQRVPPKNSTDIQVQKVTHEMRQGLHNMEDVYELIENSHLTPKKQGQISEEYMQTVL
Outline: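 Cells expressing human TSHR (HEK293) are dispensed in HBSS/HEPES containing 70 uM RO 20-1724, compound is added, then TSH at EC80 (4 nM final). Antibody in lysis buffer follows, 30 minutes at room temperature before HTRF detection.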

[11] = target: Thyrotropin-releasing hormone receptor (Homo sapiens) (UniProt P34981); assay: qHTS for Small Molecule Agonists and Allosteric Enhancers of Human TRH Receptor: Validation Screen for Agonists (AID 493127;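 active means calcium activation more than 3 SD above the typical response in the agonist read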;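 further: intracellular calcium rise by fluo-8 fluorescence before TRH EC20 addition; 0% is about no effect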); conditions: TRH receptor agonist cell assay; at 2 µM; stronger effect = higher value
Sequence of Thyrotropin-releasing hormone receptor (Homo sapiens) (P34981 whole entry, looked up): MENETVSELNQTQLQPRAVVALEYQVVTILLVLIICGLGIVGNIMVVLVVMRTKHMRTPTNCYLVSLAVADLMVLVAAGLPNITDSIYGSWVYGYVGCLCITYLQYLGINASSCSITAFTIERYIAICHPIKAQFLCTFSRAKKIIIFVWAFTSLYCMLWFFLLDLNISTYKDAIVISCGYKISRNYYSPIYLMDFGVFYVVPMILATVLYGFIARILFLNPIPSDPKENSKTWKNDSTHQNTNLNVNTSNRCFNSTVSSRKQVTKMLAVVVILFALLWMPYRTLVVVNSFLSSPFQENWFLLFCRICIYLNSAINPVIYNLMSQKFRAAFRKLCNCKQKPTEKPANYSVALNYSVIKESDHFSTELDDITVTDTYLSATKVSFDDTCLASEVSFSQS
Outline: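 TRHR-expressing cells were plated overnight in serum-containing medium, then loaded with fluo-8 calcium dye at room temperature for 30 min–1.5 h. After a 10 s baseline, compound was pin-transferred and calcium fluorescence (ex 480/em 530) read kinetically for agonist response.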

[12] = target: Galactokinase (Homo sapiens) (UniProt P51570); assay: qHTS Validation Assay for Inhibitors of Human Galactokinase (GALK) (AID 493189); further: 0% is about no effect
Sequence of Galactokinase (Homo sapiens) (P51570 whole entry, looked up): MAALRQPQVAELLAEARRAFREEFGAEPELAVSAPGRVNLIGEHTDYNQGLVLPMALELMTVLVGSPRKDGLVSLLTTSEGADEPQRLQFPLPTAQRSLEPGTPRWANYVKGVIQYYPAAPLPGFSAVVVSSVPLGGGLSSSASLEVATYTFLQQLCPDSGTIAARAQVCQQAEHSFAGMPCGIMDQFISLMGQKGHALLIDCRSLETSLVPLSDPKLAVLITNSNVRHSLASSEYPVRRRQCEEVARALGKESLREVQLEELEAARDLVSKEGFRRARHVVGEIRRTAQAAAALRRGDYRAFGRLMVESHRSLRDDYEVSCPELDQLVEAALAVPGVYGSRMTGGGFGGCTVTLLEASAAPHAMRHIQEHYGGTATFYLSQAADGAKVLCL
Outline: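 Compounds were pin-transferred into ATP buffer, then GALK-galactose mix was added (final 5 nM enzyme, 100 uM galactose, 35 uM ATP). After 1 h at room temperature, remaining ATP was measured luminescently.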

[13] = Validation screen for small molecules that induce DNA re-replication in SW480 colon adenocarcinoma cells (AID 504364); further: 0% is about no effect
Outline: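 SW480 cells seeded at 250 per well were exposed to compound or DMSO for 48 hr at 37 C, 5% CO2, then stained with Hoechst for 40 min. DNA content per nucleus was imaged (405 nm ex, 500-530 nm em).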

[14] = tested on: AS120; assay: qHTS profiling for inhibitors of Plasmodium falciparum proliferation (AID 504749);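 further: 0% = DMSO vehicle and full inhibition = artemisinin control; nearly all actives have a fitted effect of over 60% in size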; conditions: P. falciparum in erythrocytes, SYBR Green DNA, 72 h; series mostly up to 28.7 µM
Outline: (§1)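 Readout was DNA-dye fluorescence from lysed cultures, ex 485/em 535 nm. Parasitized red cells had grown 72 h with compound; data scaled between 0.29 uM artemisinin and DMSO wells and corrected using vehicle-only plates.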

[15] = tested on: ATS189; assay: as above; conditions: P. falciparum in erythrocytes, SYBR Green DNA, 72 h; series mostly up to 28.7 µM
Outline: as §1

[16] = tested on: CP191; assay: as above; conditions: P. falciparum in erythrocytes, SYBR Green DNA, 72 h; series mostly up to 28.7 µM
Outline: as §1

[17] = tested on: CP203; assay: as above; conditions: P. falciparum in erythrocytes, SYBR Green DNA, 72 h; series mostly up to 28.7 µM
Outline: as §1

[18] = tested on: CP291; assay: as above; conditions: P. falciparum in erythrocytes, SYBR Green DNA, 72 h; series mostly up to 28.7 µM
Outline: as §1

[19] = tested on: DFO2036; assay: as above; conditions: P. falciparum in erythrocytes, SYBR Green DNA, 72 h; series mostly up to 28.7 µM
Outline: as §1

[20] = tested on: TAB113; assay: as above; conditions: P. falciparum in erythrocytes, SYBR Green DNA, 72 h; series mostly up to 28.7 µM
Outline: as §1

CCCCCCCCCCCCC/C=C/[C@@H](O)[C@@H](N)CO
inactive: Potency [1] | Potency [2] | Potency [3] | Potency [4] | Potency [5] | Potency [6] | Potency [7] | Potency [8] | outcome [9] | outcome [10] | activation [11] 0.312% | outcome [12] | outcome [13]

COC(=O)[C@@H]1[C@@H]2C[C@H]3c4[nH]c5ccccc5c4CCN3C[C@@H]2CC[C@@H]1O
inactive: Potency [14] | Potency [15] | Potency [16] | Potency [17] | Potency [18] | Potency [19] | Potency [20]

COc1ccccc1NC(=O)Nc1nc(-c2cccnc2)nc2ccccc12
inactive: Potency [1] | Potency [2] | Potency [3] | Potency [4] | Potency [5] | Potency [6] | Potency [7] | Potency [8] | outcome [9] | outcome [10] | activation [11] 0.25% | outcome [12] | outcome [13]

C[C@@H](C(=O)O)c1ccc(-c2ccccc2)c(F)c1
inactive: Potency [14] | Potency [15] | Potency [16] | Potency [17] | Potency [18] | Potency [19] | Potency [20]

Reference: PubChem BioAssay (NCATS)
